# Laboratory results: ChEMBL document CHEMBL3988442, “University of Dundee, Small-Polar-MMV Screening Library” (2021)
# For some assays here: Potency and affinity values are given separately.
# Key:
# Parameters in all cases: scale not given: direction of the effect not stated beside the values
# [1] = molecular target: Protein translocase subunit SecA (Escherichia coli (strain K12)) (UniProt P10408); assay: Assay to Identify E. coli SecA ATPase Inhibitors; assay type: functional; settings: 30 µM
# [2] = molecular target: T1, Ubiquitin-activating enzyme e1, putative (Leishmania donovani (strain BPK282A1)) (UniProt E9BSI1); assay: Leishmania donovani Ubiquitin Activating Enzyme (LdE1); assay type: functional; settings: 30 µM
# T1 sequence (whole entry): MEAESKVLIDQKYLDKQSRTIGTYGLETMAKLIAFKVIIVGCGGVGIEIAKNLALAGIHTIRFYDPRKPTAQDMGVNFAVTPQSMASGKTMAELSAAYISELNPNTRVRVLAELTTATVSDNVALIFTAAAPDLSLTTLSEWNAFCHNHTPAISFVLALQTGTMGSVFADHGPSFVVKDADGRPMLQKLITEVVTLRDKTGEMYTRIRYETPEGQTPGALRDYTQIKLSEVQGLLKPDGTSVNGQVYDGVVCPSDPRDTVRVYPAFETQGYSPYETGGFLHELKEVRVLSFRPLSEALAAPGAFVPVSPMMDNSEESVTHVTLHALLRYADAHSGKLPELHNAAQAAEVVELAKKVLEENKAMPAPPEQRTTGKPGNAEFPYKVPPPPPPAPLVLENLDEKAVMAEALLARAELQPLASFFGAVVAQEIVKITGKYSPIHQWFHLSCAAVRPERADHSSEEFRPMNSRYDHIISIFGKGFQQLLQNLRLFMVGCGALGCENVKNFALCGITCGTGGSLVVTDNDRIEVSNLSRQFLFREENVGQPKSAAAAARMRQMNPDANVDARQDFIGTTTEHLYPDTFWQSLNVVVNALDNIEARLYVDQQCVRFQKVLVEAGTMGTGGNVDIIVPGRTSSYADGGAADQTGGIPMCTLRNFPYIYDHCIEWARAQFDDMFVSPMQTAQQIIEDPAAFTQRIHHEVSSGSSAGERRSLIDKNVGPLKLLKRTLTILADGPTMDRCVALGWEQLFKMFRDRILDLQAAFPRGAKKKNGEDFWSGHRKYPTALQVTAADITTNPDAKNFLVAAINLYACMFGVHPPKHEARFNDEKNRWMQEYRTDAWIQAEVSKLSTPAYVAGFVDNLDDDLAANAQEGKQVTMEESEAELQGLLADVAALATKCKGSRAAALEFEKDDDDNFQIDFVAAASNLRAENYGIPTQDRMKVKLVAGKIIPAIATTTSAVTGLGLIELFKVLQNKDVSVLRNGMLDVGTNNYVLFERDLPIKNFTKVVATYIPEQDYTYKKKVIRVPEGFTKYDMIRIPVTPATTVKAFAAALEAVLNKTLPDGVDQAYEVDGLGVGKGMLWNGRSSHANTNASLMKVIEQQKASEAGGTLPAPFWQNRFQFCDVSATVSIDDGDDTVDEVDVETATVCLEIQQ
# [3] = molecular target: AMP-activated protein kinase, AMPK (Homo sapiens) (UniProt P54646+O43741+P54619+Q9UGJ0+Q9Y478+Q13131+Q9UGI9); assay: AMP-dependent Kinase enzyme assay. An in vitro enzyme assay that detects ADP turnover that is directly proportional to AMPK activity. This uses naive AMPK that is activated during the assay with MK-8722; assay type: functional; settings: 30 µM
# [4] = molecular target: Sialic acid-binding Ig-like lectin 9 (Homo sapiens) (UniProt Q9Y336); assay: Hs-Siglec9 ALPHAscreen SOP 20170721; settings: 10 µM
# Trypanosoma cruzi = assay: Trypanosoma cruzi phosphomannomutase and mannose-1-phosphate guanylyltransferase assay; assay type: functional; settings: 10 µM
# [5] = molecular target: T2, Arginase-2, mitochondrial (Homo sapiens) (UniProt P78540); assay: in vitro enzyme assay to detect the production of urea directly proportional to the activity of Arginase II; assay type: functional; settings: 33.3 µM; also: in the data most compounds retested in dose-response had high values
# T2 sequence (whole entry): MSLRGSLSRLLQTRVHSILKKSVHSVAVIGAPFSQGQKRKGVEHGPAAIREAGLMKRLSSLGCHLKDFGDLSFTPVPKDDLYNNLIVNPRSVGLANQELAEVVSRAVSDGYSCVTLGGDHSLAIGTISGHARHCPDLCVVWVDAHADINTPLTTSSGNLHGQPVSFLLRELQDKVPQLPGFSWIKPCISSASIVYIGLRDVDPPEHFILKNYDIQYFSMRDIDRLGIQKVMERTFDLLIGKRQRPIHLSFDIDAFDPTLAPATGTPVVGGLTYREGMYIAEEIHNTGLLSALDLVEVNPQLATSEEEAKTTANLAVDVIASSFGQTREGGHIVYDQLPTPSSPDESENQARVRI
# [6] = molecular target: T3, Proteasome subunit beta (Trypanosoma cruzi) (UniProt O96673); assay: Trypanosoma cruzi proteasome chymotrypsin-like activity (TcProtChymo) assay.; also: in the data most compounds retested in dose-response had high values; assay type: functional; settings: 9.37 µM
# T3 sequence (whole entry): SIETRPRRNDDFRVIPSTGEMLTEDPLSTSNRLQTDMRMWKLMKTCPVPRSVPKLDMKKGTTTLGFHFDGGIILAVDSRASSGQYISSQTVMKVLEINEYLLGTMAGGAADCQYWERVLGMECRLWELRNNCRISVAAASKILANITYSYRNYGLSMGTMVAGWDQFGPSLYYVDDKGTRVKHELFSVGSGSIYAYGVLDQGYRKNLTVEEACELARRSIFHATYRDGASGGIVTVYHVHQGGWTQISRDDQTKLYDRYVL
# Homo sapiens = species on record: Homo sapiens; assay: To identify inhibition of the IFN signalling (Jak-Stat) pathway via expression of an eGFP reporter gene under the control of an IFN-stimulated response element (ISRE) containing MxA promoter.; assay type: functional; settings: 30 µM
# [7] = molecular target: T4, Tyrosyl-tRNA synthetase, putative (Trypanosoma cruzi (strain CL Brener)) (UniProt Q4DSP6); assay: Trypanosoma cruzi tyrosyl tRNA synthetase (TcYRS) _High Tyrosine SOP; assay type: functional; settings: 30 µM; also: in the data most compounds retested in dose-response had high values
# T4 sequence (whole entry): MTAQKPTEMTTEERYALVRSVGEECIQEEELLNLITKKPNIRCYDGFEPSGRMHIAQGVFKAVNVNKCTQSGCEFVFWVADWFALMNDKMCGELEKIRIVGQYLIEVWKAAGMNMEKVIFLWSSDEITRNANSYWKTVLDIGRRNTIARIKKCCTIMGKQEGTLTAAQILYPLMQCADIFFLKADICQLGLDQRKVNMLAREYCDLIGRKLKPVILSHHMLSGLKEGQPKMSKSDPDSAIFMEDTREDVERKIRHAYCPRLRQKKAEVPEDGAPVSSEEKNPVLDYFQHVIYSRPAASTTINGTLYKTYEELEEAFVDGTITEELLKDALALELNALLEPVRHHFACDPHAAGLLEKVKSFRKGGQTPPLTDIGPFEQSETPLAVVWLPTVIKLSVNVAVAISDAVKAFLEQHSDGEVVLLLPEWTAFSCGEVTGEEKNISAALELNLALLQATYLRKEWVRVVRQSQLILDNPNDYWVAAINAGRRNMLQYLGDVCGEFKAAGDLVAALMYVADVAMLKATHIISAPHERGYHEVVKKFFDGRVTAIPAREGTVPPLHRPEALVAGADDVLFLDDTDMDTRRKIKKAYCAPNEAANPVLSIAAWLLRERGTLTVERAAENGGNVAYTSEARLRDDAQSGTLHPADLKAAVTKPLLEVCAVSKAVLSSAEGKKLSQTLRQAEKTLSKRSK
# [8] = molecular target: T4, Tyrosyl-tRNA synthetase, putative (Trypanosoma cruzi (strain CL Brener)); assay: Trypanosoma cruzi tyrosyl tRNA synthetase (TcYRS) SOP; assay type: functional; settings: 30 µM
# [9] = molecular target: Chromo domain-containing protein 1 (Saccharomyces cerevisiae (strain ATCC 204508 / S288c) (Baker's yeast)) (UniProt P32657); assay: ScCHD-1 Enzyme Inhibition Assay; assay type: functional; settings: 30 µM; also: in the data most compounds retested in dose-response had high values
# Chromo domain-containing protein 1 (Saccharomyces cerevisiae (strain ATCC 204508 / S288c) (Baker's yeast)), sequence (P32657 whole entry, the tested form may be a part): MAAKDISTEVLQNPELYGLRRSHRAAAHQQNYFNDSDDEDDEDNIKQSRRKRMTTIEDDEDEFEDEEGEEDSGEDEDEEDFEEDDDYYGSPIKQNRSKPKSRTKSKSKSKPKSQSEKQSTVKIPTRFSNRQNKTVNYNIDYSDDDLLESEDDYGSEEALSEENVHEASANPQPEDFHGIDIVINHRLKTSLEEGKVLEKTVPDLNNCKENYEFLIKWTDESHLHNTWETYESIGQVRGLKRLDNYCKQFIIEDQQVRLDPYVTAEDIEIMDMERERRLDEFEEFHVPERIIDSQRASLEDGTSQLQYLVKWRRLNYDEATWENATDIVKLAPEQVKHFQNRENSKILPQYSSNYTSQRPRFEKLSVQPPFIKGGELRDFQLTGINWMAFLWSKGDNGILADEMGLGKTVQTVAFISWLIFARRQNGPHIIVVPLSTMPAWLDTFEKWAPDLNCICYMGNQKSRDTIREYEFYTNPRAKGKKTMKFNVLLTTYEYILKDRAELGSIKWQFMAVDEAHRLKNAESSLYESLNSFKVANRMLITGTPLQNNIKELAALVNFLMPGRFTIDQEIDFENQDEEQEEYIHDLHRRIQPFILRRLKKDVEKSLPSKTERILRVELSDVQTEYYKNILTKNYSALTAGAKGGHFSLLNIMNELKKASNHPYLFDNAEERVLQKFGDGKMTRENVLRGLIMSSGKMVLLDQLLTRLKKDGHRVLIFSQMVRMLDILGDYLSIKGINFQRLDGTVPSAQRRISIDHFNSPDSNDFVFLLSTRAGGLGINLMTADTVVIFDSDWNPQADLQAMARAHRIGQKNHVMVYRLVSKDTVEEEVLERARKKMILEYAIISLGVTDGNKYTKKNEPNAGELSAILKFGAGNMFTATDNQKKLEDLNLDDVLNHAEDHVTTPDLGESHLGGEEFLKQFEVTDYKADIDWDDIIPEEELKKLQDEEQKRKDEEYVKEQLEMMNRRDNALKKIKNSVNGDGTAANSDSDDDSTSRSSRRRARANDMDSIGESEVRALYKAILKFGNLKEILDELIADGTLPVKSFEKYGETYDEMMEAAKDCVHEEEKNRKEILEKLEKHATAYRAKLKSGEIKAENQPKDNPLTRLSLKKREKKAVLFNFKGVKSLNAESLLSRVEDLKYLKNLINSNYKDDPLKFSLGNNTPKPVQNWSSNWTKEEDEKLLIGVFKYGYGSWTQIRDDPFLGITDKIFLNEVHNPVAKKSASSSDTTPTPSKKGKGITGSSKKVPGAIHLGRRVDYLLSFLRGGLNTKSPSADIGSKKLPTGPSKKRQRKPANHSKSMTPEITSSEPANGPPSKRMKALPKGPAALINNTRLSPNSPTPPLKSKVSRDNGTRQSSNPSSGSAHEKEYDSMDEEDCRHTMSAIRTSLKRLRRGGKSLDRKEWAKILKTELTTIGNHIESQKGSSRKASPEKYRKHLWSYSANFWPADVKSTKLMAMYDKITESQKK
# Sialic acid-binding Ig-like lectin 9 (Homo sapiens), sequence (Q9Y336 whole entry): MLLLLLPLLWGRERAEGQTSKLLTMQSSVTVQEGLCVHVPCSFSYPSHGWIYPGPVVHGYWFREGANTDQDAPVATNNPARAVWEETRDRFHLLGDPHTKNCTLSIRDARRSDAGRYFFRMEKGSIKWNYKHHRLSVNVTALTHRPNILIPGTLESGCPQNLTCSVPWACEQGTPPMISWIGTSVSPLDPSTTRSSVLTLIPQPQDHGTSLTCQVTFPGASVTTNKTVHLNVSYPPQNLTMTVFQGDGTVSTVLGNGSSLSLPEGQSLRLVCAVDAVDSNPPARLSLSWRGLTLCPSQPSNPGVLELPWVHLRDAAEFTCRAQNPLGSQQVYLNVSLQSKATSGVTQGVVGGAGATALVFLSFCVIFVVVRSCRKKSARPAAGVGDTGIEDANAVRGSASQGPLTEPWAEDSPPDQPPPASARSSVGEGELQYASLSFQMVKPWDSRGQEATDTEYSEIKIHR
# Protein translocase subunit SecA (Escherichia coli (strain K12)), sequence (P10408 whole entry): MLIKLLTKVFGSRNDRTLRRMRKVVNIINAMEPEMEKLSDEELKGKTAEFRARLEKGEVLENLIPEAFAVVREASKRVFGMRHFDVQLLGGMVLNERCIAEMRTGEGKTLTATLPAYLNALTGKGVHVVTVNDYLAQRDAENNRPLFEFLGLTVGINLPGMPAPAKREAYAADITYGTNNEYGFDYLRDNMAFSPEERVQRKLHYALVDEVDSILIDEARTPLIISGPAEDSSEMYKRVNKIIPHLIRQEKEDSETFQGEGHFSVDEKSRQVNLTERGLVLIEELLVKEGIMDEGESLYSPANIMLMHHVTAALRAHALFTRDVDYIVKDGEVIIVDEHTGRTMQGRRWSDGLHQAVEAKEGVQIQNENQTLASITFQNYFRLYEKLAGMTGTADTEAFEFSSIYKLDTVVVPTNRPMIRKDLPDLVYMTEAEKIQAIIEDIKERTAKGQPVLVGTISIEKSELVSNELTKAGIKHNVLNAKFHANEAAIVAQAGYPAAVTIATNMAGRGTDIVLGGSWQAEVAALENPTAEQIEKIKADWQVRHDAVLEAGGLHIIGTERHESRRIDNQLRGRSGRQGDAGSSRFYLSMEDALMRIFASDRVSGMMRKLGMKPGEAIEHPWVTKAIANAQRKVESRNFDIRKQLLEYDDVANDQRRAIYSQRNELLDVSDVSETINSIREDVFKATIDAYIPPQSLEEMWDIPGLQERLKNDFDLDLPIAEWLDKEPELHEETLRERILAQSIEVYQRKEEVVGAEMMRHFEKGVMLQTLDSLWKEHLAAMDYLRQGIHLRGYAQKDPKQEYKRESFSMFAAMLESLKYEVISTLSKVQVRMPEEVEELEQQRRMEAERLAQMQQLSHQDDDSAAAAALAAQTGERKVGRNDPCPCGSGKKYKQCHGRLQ
SMILES,Percent Effect [1] [%],Percent Effect [2] [%],Percent Effect [3] [%],Percent Effect [4] [%],Percent Effect (Trypanosoma cruzi) [%],Percent Effect [5] [%],Percent Effect [6] [%],Percent Effect (Homo sapiens) [%],Percent Effect [7] [%],Percent Effect [8] [%],Percent Effect [9] [%]
CC(OCC(F)(F)F)C(=O)N1CCN(S(C)(=O)=O)CC1 (configuration not stated),-3.82,8.22,1.32,-5.16,-3.92,1.36,9.05,17.4,6.45,15,-6.7
COc1cccc(S(=O)(=O)CCN2CCCN(C(C)=O)CC2)c1,-0.358,5.33,-1.44,13.1,6.13,24,1.22,18.5,1.64,6.17,-15.8
CN(C)c1ccc(CNC(=O)c2ccc(Cl)cc2F)cc1,-6.46,21.1,-2.58,2.05,1.46,-4.73,13.7,11.1,4.25,20.8,-6.29
c1coc(CN2C[C@H](OCC3CCOCC3)[C@H]3COC[C@H]32)c1,-3.71,8.11,6.46,-3.04,-3.23,-0.955,15.3,13.1,0,12.8,1.07
O=C(Cn1ccc2ccc(Br)cc21)NCc1ccc(C(=O)O)cc1,-2.06,-5.26,4.18,-0.116,-7.69,-3.55,9.88,-5.25,-10.6,-13,-4.34
CCOc1cccc2c1OCC(C(=O)NS(=O)(=O)c1ccc(C)s1)=C2,-4.93,-8.11,-7.07,7.91,-1.98,4.01,9.01,5.57,-9.36,-18.5,-1.03
COc1cccc(COCC(O)CN2CC(n3cccn3)C2)c1 (configuration not stated),0.892,21.1,5.98,1.34,6.58,-0.383,10.4,-16.2,7.35,19.5,-12.6
Cc1nc(C)n(C2CCCN(C(=O)c3cnc[nH]3)C2)n1 (configuration not stated),-4.48,-2.7,-9.26,8.79,-4.43,2,-2.7,0.378,-5.42,1.24,6.8
CC(C)C(=O)NCCNc1nccc(-c2cc(C(=O)O)ccn2)n1,-4.2,19.2,-3.6,15,2.74,6.82,13.1,2.74,9.68,20,-5.35
CCCN1CCN(C(=O)C(C)n2cc(Br)cn2)CC1 (configuration not stated),-1.59,15.6,5.22,7.33,3.05,-137,10.3,-2.4,7.53,21,-7.35
Cc1cc(C)n(CC2CN(CC(=O)NC3CCCC3)CCO2)n1 (configuration not stated),-8.44,7.79,2.32,-3.15,-8.24,-0.712,2.03,32.3,1.94,2.44,-5.73
O=S(=O)(C1CC1)N1CCC2(COCc3cnc(N4CCOCC4)nc32)C1 (configuration not stated),1.84,14.7,1.88,-4.21,-2.55,-6.16,9.61,13.3,1.06,5.13,-7.85
Cc1nc(O)c2nnn(C[C@H]3CCCN3C(=O)CCC3CCCC3)c2n1,-1.52,-4.05,9.5,-1.58,-1.78,-1.62,2.5,-0.726,-1.07,-1.3,13.7
Cc1nc2ccnn2c(C)c1CCC(=O)N1CCC(C(N)=O)CC1,-6.89,2.63,0.295,-2.71,-5.32,2.88,5.5,4.03,5.42,1.24,1.87
Cc1csc(CNC(=O)NCC(O)c2cccc(Cl)c2)n1 (configuration not stated),-1.7,8.11,-4.44,1.18,3.48,-2.38,20.5,24.4,3.7,12.2,-0.155
CNc1nc(C(=O)N2CCCC(c3nccn3CC3CCC3)C2)cs1 (configuration not stated),-5.42,8.22,-0.395,-0.171,1.96,0.455,7.81,0.132,6.45,-22.5,-6.79
CO[C@H]1CCN(c2ccc(C)nn2)[C@H]1Cc1cnn(C)c1,-5.98,2.7,-6.04,1.75,0.977,0.417,14.4,-17.9,9.9,11,-6.2
O=C(c1cc(COc2ccc3c(c2)OCO3)[nH]n1)N1CCCC1,-4.35,-5.48,4.54,2.19,-5.56,4.39,21.7,14.2,3.12,6.17,-1.77
Cc1ccc(N2CCCN(C(=O)c3cc(Cl)c[nH]3)CC2)nn1,-3.96,-5.48,4.73,4.6,-3.17,3.59,9.33,2.32,12.5,23.5,-1.25
COc1ccc(OCc2nc(C(=O)N3CC[C@H](O)[C@@H](O)C3)co2)cc1,-5.04,2.7,-0.405,4.91,-3.09,-0.476,12.8,-0.834,6.88,12.2,-4.44
CN(C)[C@@H]1CCN(c2ncccn2)[C@H]1Cc1ccccc1,-5.52,5.2,0.378,3.63,2.06,-1.38,8.65,-3.26,2.15,6.17,1.34
Cc1noc([C@@]23CCO[C@@H]2CCN(CC2CCOCC2)C3)n1,2.95,8,7.01,4.21,-6.76,-51.4,9.91,2.92,8.33,20,-7.02
